Source: the supplement of paper PMC12636033
± gives the standard deviation of the averaged measurements. The full ranking holds about 33,000 sequences; the median of “E-score (rank enrichment, -0.5 to 0.5)” is about -0.0075, and the highest 2% start at about 0.23. This is one part of a sample in which the highest values are shown more often than they occur.

Each sequence was assayed on WT Max(13-93) synthetic (M65Nle) (assay: PBM 8-mer E-score (E-score (rank enrichment, -0.5 to 0.5)); higher = stronger preferential binding).
Protocol: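 Protein binding microarray (universal PBM chip covering all 10-mers in fixed probe flanks) with chemically synthesized human Max(13-93) bHLH-LZ analogs (not full-length Max) bearing noncanonical residues (hArg, Tha, Aib, Nle at 65) and aromatic Cys staples. Read-out per 8-mer (and its reverse complement): E-score (rank-based enrichment, -0.5 to 0.5) and Z-score of median probe intensity.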

Compared with CCAAGCAC, ACACCGCA is lower in “PBM 8-mer E-score” value: 0.139 ± 0.07 for the first, -0.148 ± 0.046 for the second.

CCGACCGA and CGTTCGAC are within error of each other in “PBM 8-mer E-score” value: -0.158 ± 0.039 for the first, -0.123 ± 0.034 for the second.

CCATGTAC and CCATGTAA are within error of each other in “PBM 8-mer E-score” value: 0.0683 ± 0.0021 for the first, 0.0612 ± 0.026 for the second.

GCATGTAC and ACATGTCT are within error of each other in “PBM 8-mer E-score” value: 0.197 ± 0.093 for the first, 0.222 ± 0.1 for the second.

TCATGTAA and CAATGTAC are within error of each other in “PBM 8-mer E-score” value: 0.148 ± 0.0053 for the first, 0.0304 ± 0.16 for the second.

First: GCATGTAA
Second: AGATGTAT
The “PBM 8-mer E-score” value of the first is higher: 0.239 ± 0.0044 for the first, 0.158 ± 0.0099 for the second.

Compared with ACATGTAT, AAATGTAG is lower in “PBM 8-mer E-score” value: 0.341 ± 0.019 for the first, 0.144 ± 0.015 for the second.

AAATGTAC and ACATGTAC are within error of each other in “PBM 8-mer E-score” value: 0.268 ± 0.026 for the first, 0.29 ± 0.009 for the second.

Going from ATTATCCC to CCGCGTAA, the “PBM 8-mer E-score” value falls from 0.073 ± 0.014 to -0.0539 ± 0.056.

Compared with CGTTCGTA, CCGTTCAC is lower in “PBM 8-mer E-score” value: 0.0244 ± 0.0097 for the first, -0.15 ± 0.0062 for the second.

Going from AAATGTAA to ACATGTAA, the “PBM 8-mer E-score” value rises from 0.0766 ± 0.017 to 0.317 ± 0.0085.

AGATGTAA and CCATGTAG are within error of each other in “PBM 8-mer E-score” value: 0.114 ± 0.043 for the first, 0.14 ± 0.045 for the second.

First: AGATGTAG
Second: ACATGTAG
The “PBM 8-mer E-score” value of the first is lower: 0.0391 ± 0.11 for the first, 0.329 ± 0.031 for the second.

ATTCGATA and CTGCAGAA are within error of each other in “PBM 8-mer E-score” value: 0.0933 ± 0.11 for the first, -0.039 ± 0.059 for the second.

First: CGGGTTGC
Second: CTGACCAA
The “PBM 8-mer E-score” value of the first is lower: -0.0971 ± 0.064 for the first, -0.00243 ± 0.0086 for the second.

First: CATGGTCC
Second: CATGGTCG
The “PBM 8-mer E-score” value of the first is lower: 0.0038 ± 0.074 for the first, 0.219 ± 0.039 for the second.

Going from CATGGTCA to GATGGTTA, the “PBM 8-mer E-score” value falls from 0.291 ± 0.031 to 0.0493 ± 0.12.

Compared with AATGGTTA, CATGGTTA is higher in “PBM 8-mer E-score” value: 0.147 ± 0.038 for the first, 0.2411 ± 0.0015 for the second.

TGCCGCAA and GAATAGGC are within error of each other in “PBM 8-mer E-score” value: 0.106 ± 0.083 for the first, 0.113 ± 0.015 for the second.

CCGTGAGC and CAGGGGTC are within error of each other in “PBM 8-mer E-score” value: -0.142 ± 0.048 for the first, -0.0985 ± 0.052 for the second.

GCGACGAC and TGTACGAA are within error of each other in “PBM 8-mer E-score” value: -0.0631 ± 0.081 for the first, 0.0875 ± 0.095 for the second.

CATGCTAC and AATGCTGG are within error of each other in “PBM 8-mer E-score” value: 0.0659 ± 0.14 for the first, 0.0745 ± 0.034 for the second.

Compared with CATGCTGG, CATGCTGC is lower in “PBM 8-mer E-score” value: 0.314 ± 0.04 for the first, 0.183 ± 0.089 for the second.

Going from CATGCTAG to AATGCTAG, the “PBM 8-mer E-score” value falls from 0.241 ± 0.034 to -0.0447 ± 0.064.

CCCCCGTC and TGCCGGAA are within error of each other in “PBM 8-mer E-score” value: -0.0979 ± 0.09 for the first, -0.154 ± 0.028 for the second.

AATGCGCC and CCACTTAG are within error of each other in “PBM 8-mer E-score” value: -0.0607 ± 0.1 for the first, 0.00666 ± 0.08 for the second.

CCGAGCGG and CAACTACG are within error of each other in “PBM 8-mer E-score” value: -0.0233 ± 0.11 for the first, -0.0136 ± 0.15 for the second.

First: GCCTCGAA
Second: ACTTGCTA
The “PBM 8-mer E-score” value of the first is lower: -0.199 ± 0.015 for the first, 0.0291 ± 0.18 for the second.

Compared with CAACAGGC, AACATAAA is higher in “PBM 8-mer E-score” value: -0.126 ± 0.031 for the first, 0.225 ± 0.066 for the second.

Going from TACATAAA to GTCATAAA, the “PBM 8-mer E-score” value rises from 0.234 ± 0.02 to 0.282 ± 0.021.

Compared with TACATACA, CACATACA is lower in “PBM 8-mer E-score” value: 0.275 ± 0.015 for the first, 0.00143 ± 0.16 for the second.

TTCATAAA and CACATAAA are within error of each other in “PBM 8-mer E-score” value: 0.0506 ± 0.062 for the first, 0.106 ± 0.099 for the second.

First: CACATACG
Second: AACATACG
The “PBM 8-mer E-score” value of the first is lower: 0.0417 ± 0.11 for the first, 0.246 ± 0.04 for the second.

GTCATAAC and GACATACA are within error of each other in “PBM 8-mer E-score” value: 0.0805 ± 0.074 for the first, 0.162 ± 0.037 for the second.

First: AACATACT
Second: CCGTCTGC
The “PBM 8-mer E-score” value of the first is higher: 0.0867 ± 0.12 for the first, -0.0961 ± 0.0095 for the second.

Compared with GTGAAACA, AGTAGTTC is lower in “PBM 8-mer E-score” value: 0.0563 ± 0.012 for the first, -0.116 ± 0.027 for the second.

CACCTAAC and CGTTCAGC are within error of each other in “PBM 8-mer E-score” value: -0.189 ± 0.12 for the first, -0.266 ± 0.082 for the second.

Going from TCATTGCA to AACATACA, the “PBM 8-mer E-score” value rises from 0.0909 ± 0.036 to 0.26 ± 0.062.

AACATACC and ACCATACA are within error of each other in “PBM 8-mer E-score” value: 0.0333 ± 0.06 for the first, 0.0446 ± 0.2 for the second.

Compared with ACGTCGGA, AGGTGCAT is higher in “PBM 8-mer E-score” value: -0.0798 ± 0.0092 for the first, 0.139 ± 0.0098 for the second.

ACGTGCAG and ATGTGCAA are within error of each other in “PBM 8-mer E-score” value: 0.325 ± 0.063 for the first, 0.203 ± 0.06 for the second.

Compared with CCGTGCAC, ATGTGCAC is higher in “PBM 8-mer E-score” value: 0.0618 ± 0.097 for the first, 0.29 ± 0.059 for the second.

ATGTGCAG and AAGTGCAT are within error of each other in “PBM 8-mer E-score” value: 0.0828 ± 0.0059 for the first, 0.115 ± 0.097 for the second.
